# Source: PubChem BioAssay
# Test system: XIP peptide (Xip251-270)
# Experiment: compounds binding XIP fragment 251-270 – biochemical, small-molecule microarray, fluorescence 635/667 nm, 0.5 µg/mL protein, primary screen (AID 1183)
# Details: fluorescence 635 nm, higher = more signal
row,SMILES,composite z-score
1,CC(C)c1ccc(NN2C(C(O)c3ccc4c(c3)OCO4)C=CC3C(=O)N(c4ccccc4)C(=O)C32)cc1 (stereo not drawn),0.665
2,CN1C(=O)[C@@]2(CCC(=O)OC(C)(C)C)N=C(c3ccc(OCCCO)cc3)O[C@H]2c2ccccc21,0.576
3,COC(=O)[C@@]1(Cc2ccc(F)cc2)[C@@H]2C(=CC(=O)[C@H]2CC(=O)C(=O)N(C)C)CN1C(=O)c1ccccc1,0.472
4,O=C(CS)NCCCCCNC(=O)[C@H]1C[C@H]2C(=O)N3CCC[C@H]3C(=O)N2[C@H]1c1cccc(OCCO)c1,0.887
5,C=CCOC(=O)[C@H]1[C@@H]2C(=O)O[C@@H](c3ccccc3)[C@@H](c3ccccc3)N2[C@@H](c2ccc(OCCOC(=O)[C@H]3C[C@H]4C(=O)N[C@@H](Cc5ccccc5)C(=O)N4[C@H]3c3ccc(O)cc3)cc2)[C@]12C(=O)Nc1ccccc12,0.823
6,COc1ccc([Si](C)(C)[C@@H]2[C@@H](CCO)O[C@]3(C(=O)N(Cc4ccc(NC(C)=O)cc4)c4ccccc43)[C@H]2C)cc1,0.811
7,CCCCCN1CC=CC23O[C@@H]4C=CCOC(=O)[C@@H]4[C@H]2C(=O)N(CCCCCCO)[C@@H]3C1=O (stereo partly drawn),-0.325
8,COC(=O)C1(C)C=C2C(=C(c3ccccc3)C(=O)C2C)CN1 (stereo not drawn),0.923
9,CC(C)N1CC=CC23O[C@@H]4C=CCCOC(=O)C4[C@H]2C(=O)N(CCCCCCO)[C@@H]3C1=O (stereo partly drawn),0.645
10,COc1ccc([Si](C)(C)[C@H]2[C@H](CCO)O[C@@]3(C(=O)N(Cc4cccc(NC(=O)[C@H](C)O)c4)c4ccccc43)[C@@H]2C)cc1,0.618
11,COc1ccc(CCNC(=O)[C@@H]2c3ccccc3C(=O)N(c3ccc(C)cn3)[C@H]2c2ccc(CO)cc2)cc1,0.843
12,C=CCNC(=O)[C@H]1[C@@H]2C(=O)O[C@@H](c3ccccc3)[C@@H](c3ccccc3)N2[C@@H](c2ccc(O)cc2)[C@]12C(=O)N(C(=O)OCCOC)c1ccc(C#CC3=CCCCC3)cc12,0.834
13,[N-]=[N+]=NCc1ccccc1[C@@H]1OC(c2ccc(OCCCO)cc2)=N[C@]1(Cc1ccccc1)C(=O)N1CCOCC1,0.841
14,CC(C)C[C@@H]1NC(=O)[C@H]2C[C@@H](C(=O)NCCCCCCN(C)C)[C@@H](c3cccc(OCCO)c3)N2C1=O,0.905
15,C=C(/C(=C/C[C@@H](OC(=O)c1ccncc1)c1ccc(OCCO)cc1)c1cnc2ccccc2c1)C(C)C,0.565
16,CS(=O)(=O)CCOC(=O)C1=CC(CCCO)=CC(c2cccs2)N(Cc2cccc(OC(F)(F)F)c2)C=C1C(=O)OCCS(C)(=O)=O (stereo not drawn),-0.0502
17,COCCCNC(=O)[C@]1(CCC(=O)OC(C)(C)C)N=C(c2ccc(OCCCO)cc2)O[C@@H]1c1ccccc1N=[N+]=[N-],0.764
18,Cc1ccc(C2CC=C(C(=O)O)CN2S(=O)(=O)c2ccc(C)cc2)cc1 (stereo not drawn),0.912
19,O=C1O[C@@H](c2ccccc2)[C@@H](c2ccccc2)N2[C@@H](c3ccc(OCCO)cc3)[C@]3(C(=O)Nc4ccccc43)[C@@H](C(=O)N3CCN(c4ncccn4)CC3)[C@H]12,0.812
20,COCCOC(=O)N1C(=O)[C@@]2(c3cc(C#CCNC(N)=O)ccc31)[C@H](c1ccccc1OCCO)N1[C@H](c3ccccc3)[C@H](c3ccccc3)OC(=O)[C@H]1[C@@H]2C(=O)N1CCN(c2ncccn2)CC1,0.787
21,COCCOC(=O)N1C(=O)[C@@]2(c3cc(C#Cc4ccc(OC)cc4)ccc31)[C@H](C(=O)N1CCN(c3ncccn3)CC1)[C@H]1C(=O)O[C@H](c3ccccc3)[C@H](c3ccccc3)N1[C@@H]2c1ccc(OCCO)cc1,0.43
22,CN(C)CCCNC(=O)[C@@H]1c2ccccc2C(=O)N(Cc2cc(F)cc(C(F)(F)F)c2)[C@H]1c1ccc(CO)cc1,-0.0306
23,CCCNC(=O)[C@@H]1c2ccccc2C(=O)N(c2ccc(C)cn2)[C@H]1c1ccc(CO)cc1,-0.314
24,CN1C(=O)C2C=CC(C(O)c3ccc(I)cc3)N(NC(=O)OC(C)(C)C)C2C1=O (stereo not drawn),0.575
25,COC(=O)c1c(CC[C@@H](CO)NC(=O)N[C@H](Cc2ccccc2)Cn2cc(-c3ccccc3N)nn2)oc(C(C)=O)c1C(=O)OC,0.0678
26,CCCC=C(CCC)[C@@H](NC(=O)c1ccc(-c2ccccc2)cc1)c1ccc(C(=O)OC)cc1,0.0922
27,COCC(=C=CC[C@@H](O)c1ccccc1OCCO)CCO,0.0706
28,CC1CC/C=C\[C@H]2OC34C=CCN(C(C)C)C(=O)[C@H]3N(CCCO)C(=O)[C@@H]4C2C(=O)O1 (stereo partly drawn),-0.835
